According to PubChem BioAssay AID1159580 (chemical genetic matrix, 2015):
“And” between values parts separate entries of the source, which are not always exact repeats. Equal values may be shown once. The campaign covered roughly 5,500 compounds. About 2,000 (36%) were called active. About 18% were inconclusive and are not listed. No stated cut-off is given here; in the data, active means normalized growth mostly below about 0.91 (no sharp cut-off); inconclusive means no clear call, values can overlap the other calls; inactive means mostly above about 0.92. The list shows a part of the results.

Experiment: chemical genetic growth profiling, strain panel (AID 1159580);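 further: tested at 20 µM; growth read once vehicle control cultures reached saturation at 30 °C; 1 = growth at the plate median or of vehicle wells; lower values mean less growth of the strain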
Settings: S. cerevisiae deletion strains, growth OD
[1] = locus YAL013W, strain DEP1, hits give low values
[2] = locus YAL040C, strain CLN3, hits give low values
[3] = locus YCL061C, strain MRC1 (second series), hits give low values
[4] = locus YDR363W, strain ESC2, hits give low values
[5] = locus YER002W, strain NOP16, hits give low values
[6] = locus YGR078C, strain PAC10, hits give low values
[7] = locus YJR075W, strain HOC1, hits give low values
[8] = locus YMR263W, strain SAP30, hits give low values
[9] = locus YMR307W, strain GAS1, hits give low values
[10] = locus YNL128W, strain TEP1, hits give low values
[11] = locus YNL175C, strain NOP13, hits give low values
[12] = locus YNL197C, strain WHI3, hits give low values
[13] = locus YNL224C, strain SQS1, hits give low values
[14] = locus YNL322C, strain KRE1, hits give low values
[15] = locus YOR083W, strain WHI5 (second series), hits give low values
[16] = locus YPL241C, strain CIN2, hits give low values
[17] = locus YDR150W, strain NUM1, hits give low values
[18] = locus YNL153C, strain GIM3, hits give low values
[19] = locus YPL055C, strain LGE1, hits give low values

Measured: normalized growth

C[C@@H](Oc1ccc(Oc2cnc3ccc(Cl)cc3n2)cc1)C(=O)O
inactive: [1] 1.04 | [2] 1.04 | [3] 1 | [4] 1.01 | [5] 0.995 | [6] 1.01 | locus YGR229C, strain SMI1, hits give low values 1.02 | [7] 1 | [8] 1.01 | [9] 0.983 | [10] 0.996 | [11] 0.984 | [12] 0.996 | [13] 0.997 | [14] 1 | [15] 1 | [16] 1

Clc1ccc(Oc2ccnc3cc(Cl)ccc23)cc1
inactive: locus YAR019C, strain CDC15, hits give low values 0.898 | locus YBL105C, strain PKC1, hits give low values 0.923 | locus YBR135W, strain CKS1, hits give low values 0.913 | locus YBR136W, strain MEC1, hits give low values 0.922 | locus YBR160W, strain CDC28, hits give low values 0.918 | locus YBR229C, strain ROT2, hits give low values 0.956 | locus YDL017W, strain CDC7, hits give low values 0.919 | locus YDL028C, strain MPS1, hits give low values 0.926 | locus YDL101C, strain DUN1, hits give low values 0.915 and 0.93 | locus YDL108W, strain KIN28, hits give low values 0.921 | locus YDL132W, strain cdc53, hits give low values 0.91 | locus YDL214C, strain PRR2, hits give low values 0.745 | locus YDR052C, strain DBF4, hits give low values 0.918 | locus YDR054C, strain cdc34, hits give low values 0.894 | [17] 0.943 | locus YDR226W, strain ADK1, hits give low values 0.903 | locus YEL061C, strain CIN8, hits give low values 0.944 | locus YFL009W, strain cdc4, hits give low values 0.903 | locus YFL029C, strain CAK1, hits give low values 0.898 | locus YFR003C, strain YPI1, hits give low values 0.916 | locus YFR019W, strain FAB1, hits give low values 0.893 | locus YFR028C, strain CDC14, hits give low values 0.908 | locus YGR052W, strain FMP48, hits give low values 0.659 | locus YGR092W, strain DBF2, hits give low values 0.627 | locus YHR079C, strain IRE1, hits give low values 0.546 | locus YHR082C, strain KSP1, hits give low values 0.626 | locus YHR087W, strain rtc3, hits give low values 0.923 | locus YHR205W, strain SCH9, hits give low values 0.704 | locus YIL147C, strain SLN1, hits give low values 0.924 | locus YJL128C, strain PBS2, hits give low values 0.865 | locus YJR016C, strain ILV3, hits give low values 0.914 | locus YJR043C, strain POL32, hits give low values 0.964 | locus YJR066W, strain TOR1 (second series), hits give low values 0.684 | locus YJR066W, strain TOR1, hits give low values 0.544 | locus YKL048C, strain ELM1, hits give low values 0.888 | locus YKL067W, strain YNK1, hits give low values 0.735 | locus YKL101W, strain HSL1, hits give low values 0.772 | locus YKL193C, strain SDS22, hits give low values 0.911 | locus YLR058C, strain SHM2 (second series), hits give low values 0.951 | locus YLR133W, strain CKI1, hits give low values 0.772 | locus YLR262C, strain YPT6, hits give low values 0.817 | locus YLR403W, strain SFP1, hits give low values 0.675 | locus YML070W, strain DAK1, hits give low values 0.681 | locus YML094W, strain GIM5, hits give low values 0.994 | locus YMR001C, strain CDC5, hits give low values 0.908 | locus YMR219W, strain ESC1, hits give low values 0.948 | [8] 0.945 | locus YMR277W, strain FCP1, hits give low values 0.915 | locus YNL006W, strain LST8, hits give low values 0.92 | locus YNL020C, strain ARK1, hits give low values 0.762 | [18] 0.98 | locus YNL207W, strain RIO2, hits give low values 0.906 | locus YNL222W, strain SSU72, hits give low values 0.916 | locus YNL298W, strain CLA4 (second series), hits give low values 0.924 | locus YNL307C, strain MCK1 (second series), hits give low values 0.701 | [14] 0.947 | locus YOL078W, strain AVO1, hits give low values 0.904 | locus YOR061W, strain CKA2, hits give low values 0.792 | locus YOR329C, strain SCD5, hits give low values 0.912 | [19] 0.887 | locus YPL209C, strain IPL1, hits give low values 0.918 | locus YPR025C, strain CCL1, hits give low values 0.914 | locus YPR106W, strain ISR1, hits give low values 0.896 | locus YPR111W, strain DBF20, hits give low values 0.89 | strain TSCII, hits give low values 0.9
active: [1] 0.909 | locus YDR477W, strain SNF1, hits give low values 0.678 | locus YER123W, strain YCK3, hits give low values 0.517 | locus YER133W, strain GLC7, hits give low values 0.613 | locus YGR040W, strain KSS1, hits give low values 0.67 | [6] 0.92 | locus YHR030C, strain SLT2, hits give low values 0.235 and 0.376 | locus YJL095W, strain BCK1, hits give low values 0.49 | locus YJL157C, strain FAR1, hits give low values 0.683 | [7] 0.804 | locus YKL203C, strain TOR2, hits give low values 0.68 | locus YLR039C, strain RIC1, hits give low values 0.779 | locus YLR085C, strain ARP6, hits give low values 0.499 | locus YLR113W, strain HOG1, hits give low values 0.379 | locus YMR205C, strain PFK2 (second series), hits give low values 0.742 | locus YNL161W, strain CBK1, hits give low values 0.897 | locus YNL183C, strain NPR1, hits give low values 0.456 | locus YNR030W, strain Alg12, hits give low values 0.802 | locus YOL136C, strain PFK27, hits give low values 0.668 | locus YOR119C, strain RIO1, hits give low values 0.684 | locus YOR231W, strain MKK1, hits give low values 0.489 | locus YPL031C, strain PHO85, hits give low values 0.599 | locus YPL153C, strain RAD53, hits give low values 0.659 | locus YPL204W, strain HRR25, hits give low values 0.598 | [16] 0.638 | locus YPL256C, strain CLN2, hits give low values 0.447 | locus YPR135W, strain CTF4, hits give low values 0.325 | strain NNK1, hits give low values 0.88

Clc1cnc(Oc2ccc(Oc3ncc(Cl)cc3Cl)cc2)c(Cl)c1
inactive: [1] 1.03 | [2] 1.01 | [3] 1.01 | [17] 1.01 | [4] 1.03 | [5] 0.995 | [9] 1.02 | [10] 1.01 | [18] 1 | [11] 1 | [12] 1.02 | [13] 1.02 | [15] 1.06 | [19] 1.04 | [16] 1.01
